The values that follow come from PubChem BioAssay.

The structures appear in SMILES notation.

In the experiment the test system is Sam68 (KHDRBS1). Put plainly: compounds binding KHDRBS1 protein – biochemical, small-molecule microarray, 635 nm fluorescence, primary screen (AID 1125).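 Also: score merges 667 nm channel intensity with signal to noise over triplicate slides.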 To be noted: higher = more signal.
Compound `C[C@@H]1ON(c2ccccc2)[C@H](c2ccccc2)[C@H]1C(=O)O` gave a composite z-score of 0.0005.

`C[C@]1(C(=O)O)c2ccccc2C(=O)N(Cc2cc(F)cc(C(F)(F)F)c2)[C@H]1c1ccc(CO)cc1` gave a composite z-score of 0.0491.

As to `COCCOC(=O)N1C(=O)[C@@]2(c3cc(C#CCCO)ccc31)[C@H](c1ccccc1OCCO)N1[C@H](c3ccccc3)[C@H](c3ccccc3)OC(=O)[C@H]1[C@@H]2C(N)=O`, the composite z-score amounted to 1.3.

Compound `O=C1[C@H]2C=C(I)[C@H](C[C@@H]2OCCCCCCO)[C@@]12CO2` returned a composite z-score of -0.747.

On to `C=CCOC(=O)[C@@H]1[C@H]2C(=O)O[C@H](c3ccccc3)[C@H](c3ccccc3)N2[C@H](c2ccc(OCCOC(=O)[C@H]3C[C@H]4C(=O)N[C@@H](CCCCN(C)C)C(=O)N4[C@H]3c3ccc(O)cc3)cc2)[C@@]12C(=O)Nc1ccc(I)cc12`, for which the composite z-score came out at 1.29.

The compound `O=C(NCc1ccccc1)[C@@H]1c2ccccc2C(=O)N(Cc2cc(C(F)(F)F)cc(C(F)(F)F)c2)[C@H]1c1ccc(CO)cc1` yielded a composite z-score of 1.3.

As for `CCCC[C@H]1C[C@@H]1[C@@H]1N(C(C)=O)[C@H](c2cccc(OC)c2)CC12CC2`, the composite z-score is -0.658.

In turn, `CCOC(=O)C1=CCC(c2cc3ccccc3[nH]2)N(CCN2CC(C(=O)OCC)=CCC2c2cc3ccccc3[nH]2)C1` (stereo not drawn) showed a composite z-score of 1.29.

Consider `C=C(CCCC)/C(=C/C[C@H](OC(C)=O)c1cccc(OCCO)c1)c1cnc2ccccc2c1`, for which the composite z-score was 0.0549.

Compound `CCCN1C(=O)[C@@]2(c3ccc([N+](=O)[O-])cc3)CC(=O)N(CC34CC5CC(CC(C5)C3)C4)[C@@H]2c2ccc(CO)cc21` showed a composite z-score of -0.83.

`COc1ccc(C(O)C2C=CC3C(=O)N(c4ccccc4)C(=O)C3N2Nc2ccc(C#N)cc2)cc1OCc1ccccc1` (stereo not drawn) gave a composite z-score of 1.3.

`CC(C)NC(=O)[C@@]1(c2ccc([N+](=O)[O-])cc2)CC(=O)N(CC23CC4CC(CC(C4)C2)C3)[C@@H]1c1ccc(CO)cc1` gave a composite z-score of 1.29.

As for `CC1=C([C@H](O)CCc2ccccc2)[C@H](CO)n2c(=O)n(-c3ccccc3)c(=O)n2C1`, the composite z-score is -0.308.

As for `O=C(NC1CC1)[C@@H]1c2ccccc2C(=O)N(Cc2cc(C(F)(F)F)cc(C(F)(F)F)c2)[C@H]1c1ccc(CO)cc1`, the composite z-score was 0.157.

In turn, `COC(=O)[C@@]1(Cc2ccccc2)N=C(c2ccc(OCCCO)cc2)O[C@H]1c1ccccc1CN=[N+]=[N-]` registered a composite z-score of 1.2.

`O=C1c2ccccc2[C@@]2(Cc3ccccc3N(Cc3ccccc3)C2=O)[C@H](c2ccc(CO)cc2)N1Cc1ccccc1Cl` gave a composite z-score of -0.633.

For `CC(C)C[C@H]1NC(=O)C([C@@H](C)OCc2ccccc2)NC(=O)[C@@]23C(=O)N[C@@H](Cc4ccccc4)C2[C@H](C)[C@@]2(C)O[C@H]2C3/C=C/C/C=C\CNC1=O` (stereo partly drawn), the composite z-score was determined as 1.3.

Regarding `CC(C)=CCCC(C)=CC(O)C1C=CC2C(=O)NC(=O)C2N1Nc1ccc(Cl)cc1Cl` (stereo not drawn), the composite z-score was 0.623.

Consider `CCCCC(=C=CC[C@H](O)c1ccc(CO)o1)CCO`, for which the composite z-score turned out to be 0.864.

As for `CCOC(=O)C1=CC[C@@H](c2ccccc2)N(S(=O)(=O)c2ccc(C)cc2)[C@H]1c1ccccc1I`, the composite z-score came out at 0.875.

Turning to `[N-]=[N+]=Nc1ccccc1[C@@H]1OC(c2ccc(OCCCO)cc2)=N[C@]1(CCS(=O)(=O)c1ccccc1)C(=O)NCC(O)CO` (stereo partly drawn), the composite z-score came out at 0.885.

`N#Cc1ccc(NN2C(C(O)C3CC=CCC3)C=CC3C(=O)N(c4ccccc4)C(=O)C32)cc1` (stereo not drawn) showed a composite z-score of 1.32.

Consider `CC(C)C[C@@H]1NC(=O)[C@@]23C(=O)N[C@@H](Cc4ccccc4)C2[C@H](C)[C@@]2(C)O[C@H]2C3/C=C/C/C=C\CNC(=O)CNC1=O` (stereo partly drawn), for which the composite z-score was found to be 0.613.

`COc1ccc([Si](C)(C)[C@H]2[C@H](CC(=O)N3CCC[C@H]3CO)O[C@@]3(C(=O)N(Cc4ccc(N5CCCCC5=O)cc4)c4ccccc43)[C@@H]2C)cc1` registered a composite z-score of 1.3.

Compound `C=CCC(OC(C)=O)[C@@H]1[C@@H](N(Cc2cccc3ccccc23)C(=O)Cc2ccc(OC)cc2)c2cc(OCCCO)ccc2N1C(=O)c1ccc2ccccc2c1` (stereo partly drawn) had a composite z-score of -0.278.

The compound `NC(=O)NCC#Cc1ccc2c(c1)[C@]1(C(=O)N2)[C@H](c2ccc(OCCO)cc2)N2[C@H](c3ccccc3)[C@H](c3ccccc3)OC(=O)[C@H]2[C@@H]1C(=O)O` came in with a composite z-score of -0.761.

In the case of `O=C1O[C@H](c2ccccc2)[C@H](c2ccccc2)N2[C@H]1[C@@H](C(=O)N1CCN(c3ncccn3)CC1)[C@]1(C(=O)Nc3ccc(C#CCCO)cc31)[C@H]2c1ccc(O)cc1`, the composite z-score is 0.574.

In the case of `C=C(CCCC)/C(=C/C[C@H](OC(=O)c1ccncc1)c1cccc(OCCO)c1)c1cnc2ccccc2c1`, the composite z-score is 1.26.
